Results reported in PubChem BioAssay (NCI).
About 83,000 compounds went through this panel and 20% of them were active in at least one assay; those are over-represented in the sample as a whole.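 Interpretation: 100, growth as untreated; towards 0, rising growth inhibition; 0, no net growth; 0 to -100, cell death. Compounds scoring below 10 were considered active.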 Calls of active or inactive are those of the source.

How the values were obtained:
Test in all cases: NCI-60 one-dose screen, 48 h (100 = growth as untreated, 0 = no growth, -100 = all killed)
Settings in all cases: 10 µM unless noted
T-47D breast = system: T-47D breast
MDA-MB-435 melanoma = system: MDA-MB-435 melanoma
SW-620 colon = system: SW-620 colon
MCF7 breast = system: MCF7 breast
HCT-116 colon = system: HCT-116 colon
HCC-2998 colon = system: HCC-2998 colon
KM12 colon = system: KM12 colon
MDA-MB-468 breast = system: MDA-MB-468 breast
BT-549 breast = system: BT-549 breast

Measured: growth

COC(=O)c1c(C(=O)OC)c2ccc3c4ccccc4ccc3n2c1C(=O)C(C)Br (configuration not stated)
inactive: T-47D breast 36.5% | MDA-MB-435 melanoma 10.3% | HCT-116 colon 14% | HCC-2998 colon 67.9% | KM12 colon 91.5% | MDA-MB-468 breast 50.7%
active: SW-620 colon 9.86% | MCF7 breast 6.04%

Fc1ccccc1CNc1nc(SCCN2CCOCC2)nc2c1cnn2CC(Cl)c1ccc(Br)cc1 (configuration not stated)
active: SW-620 colon -51% | KM12 colon 8.13%
inactive: T-47D breast 14.2% | MDA-MB-435 melanoma 29.6% | MCF7 breast 21.3% | HCT-116 colon 26.1% | HCC-2998 colon 21.4% | MDA-MB-468 breast 22.1%

Cc1cc(N=C(N)c2ccccc2)ccc1OCCCCCCCCn1ccnc1
inactive: T-47D breast 26.4% | SW-620 colon 20% | HCT-116 colon 11.4%
active: MCF7 breast -4.6% | HCC-2998 colon -32.6% | MDA-MB-468 breast 2.88%

O=C1CCC(N2C(=O)c3cccc(NCCOCCOCCOCCC(=O)NCCCC(=O)NC(c4ccc5c(c4)OCO5)c4cc(Cl)c5cccnc5c4O)c3C2=O)C(=O)C1 (configuration not stated)
active: MDA-MB-468 breast -33.9%
inactive: T-47D breast 16% | BT-549 breast 11.3% | MDA-MB-435 melanoma 47.4% | SW-620 colon 39% | HCT-116 colon 28.3% | HCC-2998 colon 30% | KM12 colon 13.4%

COc1cc(NC(=O)C(C)C)ccc1C(=O)NC(=S)Nc1ccc(S(N)(=O)=O)cc1
inactive: T-47D breast 99.5% | MDA-MB-435 melanoma 106% | SW-620 colon 107% | MCF7 breast 101% | HCT-116 colon 106% | HCC-2998 colon 116% | KM12 colon 100% | MDA-MB-468 breast 123%

CCN1C(=O)N(CC)C2NNC(Sc3c(C(=O)O)c4ccccc4n(CC(C)C)c3=O)=NC21 (configuration not stated)
active: MDA-MB-435 melanoma -51% | MCF7 breast 8.53% | HCT-116 colon 9.94% | MDA-MB-468 breast 7.22%
inactive: T-47D breast 72.5% | SW-620 colon 30.5% | HCC-2998 colon 18.7% | KM12 colon 21.4%

O=C(N/N=C/c1ccc(Cl)cc1)c1ccc(OCc2nc3ccc(Cl)cc3[nH]2)cc1
inactive: HCT-116 colon 22.7% | HCC-2998 colon 18.2% | KM12 colon 52.9% | MDA-MB-468 breast 52.4%
active: T-47D breast -19.6% | MDA-MB-435 melanoma -15.7% | SW-620 colon -40.3% | MCF7 breast -21.7%

Clc1ccc(CNc2nc(SCCN3CCOCC3)nc3c2cnn3CC(Cl)c2ccc(Br)cc2)cc1 (configuration not stated)
inactive: T-47D breast 22.4% | MDA-MB-435 melanoma 27.6% | SW-620 colon 19.2% | MCF7 breast 10.1% | HCT-116 colon 22.7% | HCC-2998 colon 30.9% | KM12 colon 28% | MDA-MB-468 breast 39.9%

Oc1ccc(F)c(Nc2nc(SCCN3CCOCC3)nc3c2cnn3CC(Cl)c2ccc(Br)cc2)c1 (configuration not stated)
active: T-47D breast -6.68% | MCF7 breast 7.39% | MDA-MB-468 breast -20.5%
inactive: MDA-MB-435 melanoma 17.8% | SW-620 colon 29.3% | HCT-116 colon 14.9% | HCC-2998 colon 15.8% | KM12 colon 11%

COC(=O)c1cc(C(=O)C(Br)Br)n2c1ccc1c3ccccc3ccc12
inactive: MDA-MB-435 melanoma 79% | SW-620 colon 45.2% | HCT-116 colon 49.6% | HCC-2998 colon 43.5% | KM12 colon 39.7%
active: T-47D breast 1.99% | MCF7 breast 5.77% | MDA-MB-468 breast -8.15%

Cc1ccc2nc(SCc3ccccc3F)n(-c3ccccc3)c(=O)c2c1
inactive: T-47D breast 81.4% | BT-549 breast 107% | MDA-MB-435 melanoma 111% | SW-620 colon 104% | HCT-116 colon 68.2% | HCC-2998 colon 109% | KM12 colon 93.7% | MDA-MB-468 breast 89.3%

Nc1nnc(CS(=O)(=O)c2ccccc2)s1
inactive: T-47D breast 102% | MDA-MB-435 melanoma 113% | SW-620 colon 108% | MCF7 breast 101% | HCT-116 colon 107% | HCC-2998 colon 103% | KM12 colon 101% | MDA-MB-468 breast 111%

Cn1cc(-c2cc3nc(-c4c[nH]c5ccccc45)cc(N)n3n2)c2ccccc21
active: T-47D breast -69.4% | MDA-MB-435 melanoma -81.8% | SW-620 colon -77.1% | MCF7 breast -67.4% | HCT-116 colon -74.2% | HCC-2998 colon -78.2% | KM12 colon -33.9% | MDA-MB-468 breast -53.9%

Fc1ccc(F)c(CNc2nc(SCCN3CCOCC3)nc3c2cnn3CC(Cl)c2ccc(Br)cc2)c1 (configuration not stated)
inactive: T-47D breast 10.8% | HCT-116 colon 16.8% | HCC-2998 colon 24.7%
active: MDA-MB-435 melanoma -13.3% | SW-620 colon -3.05% | MCF7 breast 2.55% | KM12 colon 4.2% | MDA-MB-468 breast -22.9%

Cc1cccc(NCC(=O)N2CCN(c3ncnc4c3cnn4-c3ccccc3)CC2)c1
inactive: T-47D breast 33.6% | BT-549 breast 76.9% | MDA-MB-435 melanoma 59% | SW-620 colon 81.5% | HCT-116 colon 58.7% | HCC-2998 colon 86.4% | KM12 colon 40.6% | MDA-MB-468 breast 35.8%

COC(=O)c1cc(C(=O)C(C)(C)C)n2c3ccccc3c3ccccc3c12
inactive: T-47D breast 47.1% | BT-549 breast 111% | MDA-MB-435 melanoma 105% | SW-620 colon 101% | HCT-116 colon 88.4% | HCC-2998 colon 124% | KM12 colon 79.5% | MDA-MB-468 breast 88.3%

Fc1cccc(CNc2nc(SCCN3CCOCC3)nc3c2cnn3CC(Cl)c2ccc(Br)cc2)c1 (configuration not stated)
inactive: MDA-MB-435 melanoma 10.6% | HCT-116 colon 18.4% | HCC-2998 colon 12.2%
active: T-47D breast 1.04% | SW-620 colon -38.2% | MCF7 breast 7.42% | KM12 colon 8.48%

COc1cccc(C(N)=Nc2ccc(OCCCCCCCCn3cncn3)cc2)c1
inactive: T-47D breast 52% | SW-620 colon 21.2% | MCF7 breast 18.3% | HCT-116 colon 12.5% | HCC-2998 colon 23.4%

NS(=O)(=O)c1cccc(Nc2nc(SCC(=O)c3ccc(F)cc3)nc3ccccc23)c1
inactive: SW-620 colon 27.4% | HCC-2998 colon 16%
active: BT-549 breast -5.16% | MDA-MB-435 melanoma -18% | MCF7 breast 2.1% | HCT-116 colon 5.03% | KM12 colon -1.98% | MDA-MB-468 breast -9.09%

Fc1ccc(Nc2nnc(-c3c[nH]c4ccccc34)o2)cc1
inactive: BT-549 breast 67.3% | MDA-MB-435 melanoma 89.8% | SW-620 colon 100% | MCF7 breast 49.9% | HCT-116 colon 90.3% | HCC-2998 colon 98.5% | KM12 colon 64.4% | MDA-MB-468 breast 32.6%

CC1=C(C(=O)Nc2ccccc2)C(c2cccc(Cl)c2Cl)n2c(nc3ccccc32)N1 (configuration not stated)
inactive: BT-549 breast 71% | MDA-MB-435 melanoma 26.5% | SW-620 colon 56.5% | MCF7 breast 24.6% | HCT-116 colon 29.6% | HCC-2998 colon 25.6% | KM12 colon 32.9%

O=C(CSc1nc2ccccc2c(=O)[nH]1)Nc1ccccc1C(=O)O
inactive: BT-549 breast 103% | MDA-MB-435 melanoma 104% | SW-620 colon 130% | MCF7 breast 84.5% | HCT-116 colon 107% | HCC-2998 colon 125% | KM12 colon 100% | MDA-MB-468 breast 92.5%

Nc1nc(-c2ccccc2)c(N=Nc2ccc(Cl)cc2Cl)s1
active: BT-549 breast -47.2% | MDA-MB-435 melanoma -51.7% | SW-620 colon -59.7% | MCF7 breast -28.9% | HCT-116 colon -80.6% | HCC-2998 colon -87.7% | KM12 colon -70.8% | MDA-MB-468 breast -63.3%

O=c1[nH]c2ccccc2cc1CSc1ccccc1Nc1nccc(-c2ccc3c(c2)OCO3)n1
inactive: BT-549 breast 67.6% | MDA-MB-435 melanoma 98.8% | SW-620 colon 93.2% | MCF7 breast 69.2% | HCT-116 colon 93.2% | HCC-2998 colon 116% | KM12 colon 99.3% | MDA-MB-468 breast 84.4%

C=CC[n+]1cccc2c3ccccc3ccc21
inactive: MDA-MB-435 melanoma 61.3% | SW-620 colon 45.1% | MCF7 breast 25.2% | HCT-116 colon 48.6% | HCC-2998 colon 55.7% | KM12 colon 20.2%
active: BT-549 breast 9.92% | MDA-MB-468 breast -9.82%

Cc1ccc2nc(COc3ccc(C(=O)NNC(=O)Nc4ccc(Cl)c(C(F)(F)F)c4)cc3)[nH]c2c1
inactive: SW-620 colon 43.4% | MCF7 breast 53.4% | HCC-2998 colon 70.1% | KM12 colon 24.9%
active: BT-549 breast -2.01% | MDA-MB-435 melanoma 8.76% | HCT-116 colon 4.51% | MDA-MB-468 breast -56.9%

CCCN(CCC)S(=O)(=O)c1ccc(C(=O)O)cc1.CCCN(CCC)S(=O)(=O)c1ccc(C(=O)O)cc1.[Cl][Pt+2][Cl].[NH2-].[NH2-]
active: BT-549 breast -78.8% | MDA-MB-435 melanoma -54.6% | MCF7 breast 8.34% | HCT-116 colon 2.04% | HCC-2998 colon -27.6% | MDA-MB-468 breast -54.3%
inactive: SW-620 colon 20.6% | KM12 colon 17.8%

CN(C)c1ccc(/C=C/c2n(Cc3ccc4ccccc4c3)c3ccccc3[n+]2Cc2ccc3ccccc3c2)cc1
active: BT-549 breast -87.1% | MDA-MB-435 melanoma -94.7% | SW-620 colon -65.4% | MCF7 breast -67.3% | HCT-116 colon -62.7% | HCC-2998 colon -89.1% | KM12 colon -29.9% | MDA-MB-468 breast -82.2%
